Assay results published in PubChem BioAssay (NCI).
About 79,000 compounds went through this panel and 15% of them were active in at least one assay; those are over-represented in the sample as a whole. A number with no mark means an inactive call. Calls of active or inactive are those of the source. Cut-off read from the data, not from the text of the source: active = growth inhibition above about 70%; inactive = the rest.

Assay: NCI Yeast Anticancer Drug Screen. Data for the mec2-1 strain (AID 157)
Conditions: S. cerevisiae mec2-1 strain, at 5.0 µM (retest, dose inferred, filed as 0.5), hits give high values
How it was run: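 Mutant yeast (mec2-1) grown with compound; growth inhibition relative to vehicle control reported.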
For `O=[N+]([O-])c1cccc(S(=O)(=O)N/N=C/c2cc(I)cc([N+](=O)[O-])c2O)c1`, the growth inhibition was 5%. In the case of `COc1cc(N=Nc2cccc(S(N)(=O)=O)c2)c2ccccc2c1N`, the growth inhibition is reported as -2%. `O=S(=O)(c1ccc(O)cc1)c1ccc(Cl)cc1` showed a growth inhibition of -11%. `C[N+](C)=c1ccc2nc3c(cc(NCCCNc4cc5oc6cc(=[N+](C)C)ccc-6nc5c5ccccc45)c4ccccc43)oc-2c1` gave a growth inhibition of -7%. `CC(C)(C)C(=O)/C=C/c1ccc2ccccc2n1` gave a growth inhibition of -48%. In the case of `CSc1ccc(/C=N/NC(N)=S)cc1`, the growth inhibition is reported as -53%. For `CN(C)c1ccc(/C=C(\C#N)c2c(F)cccc2F)cc1`, the growth inhibition was 3%. With `O=C(/C=C\c1ccccc1)N1c2ccccc2CC1c1c[nH]c2ccccc12` (stereo not given) the growth inhibition was -1%. Compound `COc1cccc(C2c3cc4c(cc3OC(Nc3ccccc3)C2C)OCO4)c1O` (stereo not given) has a growth inhibition of -8%. `CC(/C=C/c1cccs1)=N\C(=S)NC(N)=S` showed a growth inhibition of 10%. Compound `C=C1C(=O)O[C@H]2[C@H](OC(C)=O)[C@@H](C)CCC/C(C)=C/CC[C@@]3(C)O[C@@H]3C[C@@H]12` has a growth inhibition of 17%. Work on `CC(=O)O/C=C\COC(C)=O` yielded a growth inhibition of 2%. In the case of `Cn1cc(NC(=O)c2cc(NC(=O)CCCCCCCCC(=O)Nc3cc(C(=O)Nc4cc(C(=O)NCCC(N)N)n(C)c4)n(C)c3)cn2C)cc1C(=O)NCCC(=N)N`, the growth inhibition is reported as 87% (active). In the case of `CCCCCCCNCCCCCC`, the growth inhibition is reported as 20%. `Cc1ccc(S(=O)(=O)N(c2ccccc2-c2ccccc2)C(C)C(=O)O)cc1` (stereo not given) showed a growth inhibition of 13%. `CCCN1C(=O)c2ccccc2C1=O` showed a growth inhibition of 1%. `CCC(CC)COC(=O)c1ccc(O)c(O)c1` gave a growth inhibition of -5%. For `COc1ccc(C2SCC(=O)N2c2nncs2)cc1` (stereo not given), the growth inhibition was -3%. With `O=NN(CCCl)C(=O)Oc1cc(Cl)c(Cl)cc1Cl` the growth inhibition was 79% (active). With `O=C(c1ccccc1)c1ccccc1S(=O)(=O)Nc1ccccc1` the growth inhibition was -2%. Work on `O=S(O)CCCCCSSc1ccccc1` yielded a growth inhibition of 4%. Work on `Cc1ccc(C)c(N2C(=O)C(=O)C(c3nc4ccccc4o3)/C(=N\NC(=O)c3ccccc3O)C2=O)c1` (stereo not given) yielded a growth inhibition of 1%. Compound `Nc1ccc2ccccc2c1Cc1c(O)ccc2ccccc12` has a growth inhibition of 0%. `CN(C)CCC(=O)C(=Cc1cc(Cl)cc(Cl)c1)C(=O)CCN(C)C` gave a growth inhibition of -19%. `COC(=O)c1c(C(N)=O)c(C)n(NC(=O)c2ccccc2)c1C` gave a growth inhibition of -5%. `O=C(O)/C(=C/c1c(O)ccc2ccccc12)c1csc(-c2nc(/C(=C\c3c(O)ccc4ccccc34)C(=O)O)cs2)n1` showed a growth inhibition of 48%. With `O=C(O)c1c2c(cc3c1CC1(Cc4cc5c(cc4C1=O)CCC5)C3)CCC2` (stereo not given) the growth inhibition was 58%. With `CCc1cccc(C(C)(C)C)c1NC(=S)N/C=C(\c1ccccc1)S(=O)Cc1ccccc1` (stereo not given) the growth inhibition was 7%. `O=[N+]([O-])c1ccc(N/N=C/COCCO)c([N+](=O)[O-])c1` showed a growth inhibition of 9%. For `O=C(O)CSc1nc(-c2ccccc2)c(-c2ccccc2)n1-c1ccccn1`, the growth inhibition was -6%. With `C[C@]12CCC(=O)C=C1CC[C@@H]1[C@@H]2[C@@H](O)C[C@@]2(C)[C@H]1CC[C@]2(O)C(=O)COC(=O)C1CCCC1` the growth inhibition was 1%. Work on `C[C-](O)O.O/C(=C\[C-](O)c1ccccc1)c1ccccc1.O/C(=C\[C-](O)c1ccccc1)c1ccccc1.[Nd+3]` (stereo not given) yielded a growth inhibition of 36%. `[Cl][Pt+2]([Cl])([Cl])[Cl].[NH-]CC1(C[NH-])CCCC1` gave a growth inhibition of 68%. With `CSc1ccc2c(c1)S[S@@](=O)N2` the growth inhibition was -11%. Compound `O=S=C(c1ccccc1)N(Cc1ccccc1)Cc1ccccc1` has a growth inhibition of -1%. Compound `NNc1c(Cl)c(F)c(Cl)c(F)c1Cl` has a growth inhibition of 5%. `Cc1ccc(C)c(N2C(=O)C(=O)C(c3nc4ccccc4o3)C(=O)C2=O)c1` showed a growth inhibition of 18%. Compound `NC(=S)N/N=C/c1ccc(Cl)s1` has a growth inhibition of -8%. `O=c1[nH]ccc(CNC23CC4CC(CC(C4)C2)C3)c1O` gave a growth inhibition of 10%. With `CN(C)CCSc1cc(-c2ccccc2)c2ccccc2n1` the growth inhibition was 6%.

Same assay, conditions: S. cerevisiae mec2-1 strain, at 50.0 µM (retest, dose inferred, filed as 5.0), hits give high values
Work on `O=[N+]([O-])c1cccc(S(=O)(=O)N/N=C/c2cc(I)cc([N+](=O)[O-])c2O)c1` yielded a growth inhibition of 2%. In the case of `COc1cc(N=Nc2cccc(S(N)(=O)=O)c2)c2ccccc2c1N`, the growth inhibition is reported as 99% (active). In the case of `O=S(=O)(c1ccc(O)cc1)c1ccc(Cl)cc1`, the growth inhibition is reported as 20%. With `C[N+](C)=c1ccc2nc3c(cc(NCCCNc4cc5oc6cc(=[N+](C)C)ccc-6nc5c5ccccc45)c4ccccc43)oc-2c1` the growth inhibition was 80% (active). Work on `CC(C)(C)C(=O)/C=C/c1ccc2ccccc2n1` yielded a growth inhibition of -51%. In the case of `CSc1ccc(/C=N/NC(N)=S)cc1`, the growth inhibition is reported as -4%. In the case of `CN(C)c1ccc(/C=C(\C#N)c2c(F)cccc2F)cc1`, the growth inhibition is reported as 2%. Work on `O=C(/C=C\c1ccccc1)N1c2ccccc2CC1c1c[nH]c2ccccc12` (stereo not given) yielded a growth inhibition of 17%. For `COc1cccc(C2c3cc4c(cc3OC(Nc3ccccc3)C2C)OCO4)c1O` (stereo not given), the growth inhibition was 95% (active). `CC(/C=C/c1cccs1)=N\C(=S)NC(N)=S` showed a growth inhibition of 32%. In the case of `C=C1C(=O)O[C@H]2[C@H](OC(C)=O)[C@@H](C)CCC/C(C)=C/CC[C@@]3(C)O[C@@H]3C[C@@H]12`, the growth inhibition is reported as 99% (active). Compound `CC(=O)O/C=C\COC(C)=O` has a growth inhibition of -2%. In the case of `Cn1cc(NC(=O)c2cc(NC(=O)CCCCCCCCC(=O)Nc3cc(C(=O)Nc4cc(C(=O)NCCC(N)N)n(C)c4)n(C)c3)cn2C)cc1C(=O)NCCC(=N)N`, the growth inhibition is reported as 98% (active). Work on `CCCCCCCNCCCCCC` yielded a growth inhibition of 69%. For `Cc1ccc(S(=O)(=O)N(c2ccccc2-c2ccccc2)C(C)C(=O)O)cc1` (stereo not given), the growth inhibition was 80% (active). For `CCCN1C(=O)c2ccccc2C1=O`, the growth inhibition was -3%. For `CCC(CC)COC(=O)c1ccc(O)c(O)c1`, the growth inhibition was 72% (active). `COc1ccc(C2SCC(=O)N2c2nncs2)cc1` (stereo not given) gave a growth inhibition of 1%. With `O=NN(CCCl)C(=O)Oc1cc(Cl)c(Cl)cc1Cl` the growth inhibition was 100% (active). Compound `O=C(c1ccccc1)c1ccccc1S(=O)(=O)Nc1ccccc1` has a growth inhibition of 69%. With `O=S(O)CCCCCSSc1ccccc1` the growth inhibition was 40%. Work on `Cc1ccc(C)c(N2C(=O)C(=O)C(c3nc4ccccc4o3)/C(=N\NC(=O)c3ccccc3O)C2=O)c1` (stereo not given) yielded a growth inhibition of 29%. With `Nc1ccc2ccccc2c1Cc1c(O)ccc2ccccc12` the growth inhibition was 98% (active). In the case of `CN(C)CCC(=O)C(=Cc1cc(Cl)cc(Cl)c1)C(=O)CCN(C)C`, the growth inhibition is reported as 99% (active). `COC(=O)c1c(C(N)=O)c(C)n(NC(=O)c2ccccc2)c1C` showed a growth inhibition of -1%. With `O=C(O)/C(=C/c1c(O)ccc2ccccc12)c1csc(-c2nc(/C(=C\c3c(O)ccc4ccccc34)C(=O)O)cs2)n1` the growth inhibition was 48%. `O=C(O)c1c2c(cc3c1CC1(Cc4cc5c(cc4C1=O)CCC5)C3)CCC2` (stereo not given) gave a growth inhibition of 58%. For `CCc1cccc(C(C)(C)C)c1NC(=S)N/C=C(\c1ccccc1)S(=O)Cc1ccccc1` (stereo not given), the growth inhibition was 70% (active). With `O=[N+]([O-])c1ccc(N/N=C/COCCO)c([N+](=O)[O-])c1` the growth inhibition was 11%. With `O=C(O)CSc1nc(-c2ccccc2)c(-c2ccccc2)n1-c1ccccn1` the growth inhibition was -10%. Work on `C[C@]12CCC(=O)C=C1CC[C@@H]1[C@@H]2[C@@H](O)C[C@@]2(C)[C@H]1CC[C@]2(O)C(=O)COC(=O)C1CCCC1` yielded a growth inhibition of -1%. In the case of `C[C-](O)O.O/C(=C\[C-](O)c1ccccc1)c1ccccc1.O/C(=C\[C-](O)c1ccccc1)c1ccccc1.[Nd+3]` (stereo not given), the growth inhibition is reported as 36%. For `[Cl][Pt+2]([Cl])([Cl])[Cl].[NH-]CC1(C[NH-])CCCC1`, the growth inhibition was 99% (active). Work on `CSc1ccc2c(c1)S[S@@](=O)N2` yielded a growth inhibition of 61%. With `O=S=C(c1ccccc1)N(Cc1ccccc1)Cc1ccccc1` the growth inhibition was 95% (active). In the case of `NNc1c(Cl)c(F)c(Cl)c(F)c1Cl`, the growth inhibition is reported as 17%. With `Cc1ccc(C)c(N2C(=O)C(=O)C(c3nc4ccccc4o3)C(=O)C2=O)c1` the growth inhibition was 99% (active). In the case of `NC(=S)N/N=C/c1ccc(Cl)s1`, the growth inhibition is reported as 29%. With `O=c1[nH]ccc(CNC23CC4CC(CC(C4)C2)C3)c1O` the growth inhibition was 33%. With `CN(C)CCSc1cc(-c2ccccc2)c2ccccc2n1` the growth inhibition was 87% (active).
